# Values joined by “and” are separate entries in the source; they are usually repeats but may differ in a detail not shown here. Identical values can stand only once. The whole screen tested about 5,500 compounds, of which about 2,000 (36%) were called active. Roughly 18% stayed inconclusive and do not appear here. No stated cut-off is given here; in the data, active means normalized growth mostly below about 0.91 (no sharp cut-off); inconclusive means no clear call, values can overlap the other calls; inactive means mostly above about 0.92. The list shows a part of the results.
# Assay: chemical genetic growth profiling, strain panel (AID 1159580);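 further: tested at 20 µM; growth read once vehicle control cultures reached saturation at 30 °C; 1 = growth at the plate median or of vehicle wells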
# Conditions: S. cerevisiae deletion strains, growth OD
compound,measurement,setting,value
CO[C@H]1CC(O[C@@H]2/C(C)=C/C[C@@H]3C[C@@H](C[C@]4(CC[C@H](C)[C@@H](C5CCCCC5)O4)O3)OC(=O)[C@@H]3C=C(C)/C(=N\O)[C@H]4OC/C(=C\C=C\[C@@H]2C)[C@]43O)O[C@@H](C)C1O (some centres undefined),normalized growth,"locus YAL013W, strain DEP1, stronger effect = lower value",0.956 (inactive)
same,normalized growth,"locus YAL021C, strain ccr4, stronger effect = lower value",1.09 (inactive)
same,normalized growth,"locus YAL026C, strain drs2, stronger effect = lower value",1.02 (inactive)
same,normalized growth,"locus YAL030W, strain snc1, stronger effect = lower value",1.02 (inactive)
same,normalized growth,"locus YBL061C, strain skt5, stronger effect = lower value",0.989 (inactive)
same,normalized growth,"locus YBR009C, strain hhf1, stronger effect = lower value",1.03 (inactive)
same,normalized growth,"locus YBR021W, strain FUR4, stronger effect = lower value",0.952 (inactive)
same,normalized growth,"locus YBR023C, strain chs3, stronger effect = lower value",0.991 (inactive)
same,normalized growth,"locus YBR171W, strain sec66, stronger effect = lower value",0.988 (inactive)
same,normalized growth,"locus YBR229C, strain ROT2, stronger effect = lower value",0.992 (inactive)
same,normalized growth,"locus YBR231C, strain swc5, stronger effect = lower value",0.877 (active)
same,normalized growth,"locus YBR279W, strain paf1, stronger effect = lower value",1.01 (inactive)
same,normalized growth,"locus YCL011C, strain gbp2, stronger effect = lower value",1 (inactive)
same,normalized growth,"locus YCL016C, strain dcc1, stronger effect = lower value",1.01 (inactive)
same,normalized growth,"locus YCL029C, strain bik1, stronger effect = lower value",0.984 (inactive)
same,normalized growth,"locus YCL061C, strain MRC1, stronger effect = lower value",1.02 (inactive)
same,normalized growth,"locus YCL069W, strain vba3, stronger effect = lower value",1.02 (inactive)
same,normalized growth,"locus YCR088W, strain abp1, stronger effect = lower value",1.02 (inactive)
same,normalized growth,"locus YDL005C, strain med2, stronger effect = lower value",1.02 (inactive)
same,normalized growth,"locus YDL035C, strain GPR1, stronger effect = lower value",0.949 (inactive)
same,normalized growth,"locus YDL040C, strain nat1, stronger effect = lower value",1.02 (inactive)
same,normalized growth,"locus YDL074C, strain BRE1, stronger effect = lower value",0.979 (inactive)
same,normalized growth,"locus YDL101C, strain DUN1, stronger effect = lower value",0.979 (inactive)
same,normalized growth,"locus YDL134C, strain PPH21, stronger effect = lower value",0.96 (inactive)
same,normalized growth,"locus YDL185W, strain tfp1, stronger effect = lower value",0.0713 (active)
same,normalized growth,"locus YDL192W, strain arf1, stronger effect = lower value",0.989 (inactive)
same,normalized growth,"locus YDR001C, strain nth1, stronger effect = lower value",1.01 (inactive)
same,normalized growth,"locus YDR069C, strain doa4, stronger effect = lower value",1 (inactive)
same,normalized growth,"locus YDR101C, strain arx1, stronger effect = lower value",0.998 (inactive)
same,normalized growth,"locus YDR137W, strain rgp1, stronger effect = lower value",0.39 (active)
same,normalized growth,"locus YDR150W, strain NUM1, stronger effect = lower value",0.984 (inactive)
same,normalized growth,"locus YDR159W, strain sac3, stronger effect = lower value",0.756 (active)
same,normalized growth,"locus YDR162C, strain NBP2, stronger effect = lower value",0.928 (inactive)
same,normalized growth,"locus YDR195W, strain ref2",0.883 (inactive)
same,normalized growth,"locus YDR297W, strain sur2, stronger effect = lower value",1.02 (inactive)
same,normalized growth,"locus YDR318W, strain mcm21, stronger effect = lower value",0.992 (inactive)
same,normalized growth,"locus YDR334W, strain swr1, stronger effect = lower value",1.02 (inactive)
same,normalized growth,"locus YDR335W, strain msn5, stronger effect = lower value",0.982 (inactive)
same,normalized growth,"locus YDR388W, stronger effect = lower value",0.991 (inactive)
same,normalized growth,"locus YDR392W, strain spt3, stronger effect = lower value",0.979 (inactive)
same,normalized growth,"locus YDR502C, strain sam2, stronger effect = lower value",0.983 (inactive)
same,normalized growth,"locus YEL003W, strain gim4, stronger effect = lower value",1.01 (inactive)
same,normalized growth,"locus YEL037C, strain rad23, stronger effect = lower value",1.02 (inactive)
same,normalized growth,"locus YEL061C, strain CIN8 (second series), stronger effect = lower value",1.02 (inactive)
same,normalized growth,"locus YEL061C, strain CIN8, stronger effect = lower value",0.987 (inactive)
same,normalized growth,"locus YER015W, strain faa2, stronger effect = lower value",0.997 (inactive)
same,normalized growth,"locus YER016W, strain bim1, stronger effect = lower value",0.989 (inactive)
same,normalized growth,"locus YER110C, stronger effect = lower value",0.994 (inactive)
same,normalized growth,"locus YER111C, strain swi4, stronger effect = lower value",1.02 (inactive)
same,normalized growth,"locus YER155C, strain BEM2 (second series), stronger effect = lower value",1 (inactive)
same,normalized growth,"locus YER155C, strain BEM2, stronger effect = lower value",1.02 (inactive)
same,normalized growth,"locus YER167W, strain BCK2, stronger effect = lower value",0.994 (inactive)
same,normalized growth,"locus YFR010W, strain ubp6, stronger effect = lower value",1.02 (inactive)
same,normalized growth,"locus YGL078C, strain dbp3, stronger effect = lower value",0.975 (inactive)
same,normalized growth,"locus YGL086W, strain mad1, stronger effect = lower value",1.01 (inactive)
same,normalized growth,"locus YGL167C, strain pmr1, stronger effect = lower value",1.01 (inactive)
same,normalized growth,"locus YGL173C, strain kem1, stronger effect = lower value",1.02 (inactive)
same,normalized growth,"locus YGL227W, strain vid30, stronger effect = lower value",1.03 (inactive)
same,normalized growth,"locus YGL240W, strain doc1, stronger effect = lower value",1.1 (inactive)
same,normalized growth,"locus YGL248W, strain PDE1, stronger effect = lower value",1 (inactive)
same,normalized growth,"locus YGL253W, strain hxk2, stronger effect = lower value",1.01 (inactive)
same,normalized growth,"locus YGR135W, strain pre9, stronger effect = lower value",0.974 (inactive)
same,normalized growth,"locus YGR252W, strain gcn5, stronger effect = lower value",1.06 (inactive)
same,normalized growth,"locus YHR013C, strain ard1, stronger effect = lower value",0.861 (inactive)
same,normalized growth,"locus YHR027C, strain rpn1, stronger effect = lower value",0.994 (inactive)
same,normalized growth,"locus YHR030C, strain SLT2, stronger effect = lower value",0.993 (inactive) and 0.435 (active)
same,normalized growth,"locus YHR079C, strain IRE1 (second series), stronger effect = lower value",0.988 (inactive)
same,normalized growth,"locus YHR079C, strain IRE1, stronger effect = lower value",0.831 (active)
same,normalized growth,"locus YHR094C, strain hxt1, stronger effect = lower value",1 (inactive)
same,normalized growth,"locus YHR129C, strain ARP1, stronger effect = lower value",0.99 (inactive)
same,normalized growth,"locus YHR142W, strain chs7, stronger effect = lower value",1.01 (inactive)
same,normalized growth,"locus YHR200W, strain rpn10, stronger effect = lower value",0.988 (inactive)
same,normalized growth,"locus YIL066C, strain RNR3, stronger effect = lower value",0.984 (inactive)
same,normalized growth,"locus YIL073C, strain SPO22, stronger effect = lower value",0.801 (inactive)
same,normalized growth,"locus YIL125W, strain kgd1, stronger effect = lower value",0.992 (inactive)
same,normalized growth,"locus YIR030C, strain dcg1, stronger effect = lower value",1 (inactive)
same,normalized growth,"locus YJL092W, strain hpr5, stronger effect = lower value",1.02 (inactive)
same,normalized growth,"locus YJL095W, strain BCK1 (second series), stronger effect = lower value",1.02 (inactive)
same,normalized growth,"locus YJL095W, strain BCK1, stronger effect = lower value",0.882 (inactive) and 0.512 (active)
same,normalized growth,"locus YJL115W, strain asf1, stronger effect = lower value",1.04 (inactive)
same,normalized growth,"locus YJL129C, strain trk1, stronger effect = lower value",0.901 (inactive)
same,normalized growth,"locus YJL134W, strain LCB3, stronger effect = lower value",0.984 (inactive)
same,normalized growth,"locus YJL154C, strain vps35, stronger effect = lower value",1.02 (inactive)
same,normalized growth,"locus YJL164C, strain tpk1, stronger effect = lower value",1.01 (inactive)
same,normalized growth,"locus YJL166W, strain qcr8, stronger effect = lower value",1.02 (inactive)
same,normalized growth,"locus YJL168C, strain set2, stronger effect = lower value",0.997 (inactive)
same,normalized growth,"locus YJL187C, strain SWE1 (second series), stronger effect = lower value",0.99 (inactive)
same,normalized growth,"locus YJL187C, strain SWE1, stronger effect = lower value",1.01 (inactive)
same,normalized growth,"locus YJR043C, strain POL32, stronger effect = lower value",0.977 (inactive)
